Inconclusive results are not listed. Entries that show only a call come without a potency. Calls of active or inactive are those of the source. Calls come from the whole dose curve.

40 compounds from PubChem BioAssay AID720518 (National Center for Advancing Translational Sciences (NCATS), 2013) can be followed below.

A short description of this assay: qHTS for Inhibitors of Cell Surface uPA Generation: Wild-type Protective Antigen (WT-PrAg) Counterscreen for Cherry-picked Compounds. The conditions noted are these: cells, WT protective antigen toxicity counterscreen; series mostly up to 115 µM. In general terms: Quantitative high-throughput screening tests each substance at several concentrations.
With `COC(=O)C1=CN(Cc2ccc(F)cc2)C=C(C(=O)OC)C1c1ccc(O)c(OC)c1`, the Potency entry was “inactive”.

For the compound `COc1ccc(C(C)=O)cc1CSC(=N)N`, the Potency result was “inactive”.

As for `COc1ccc(C(=O)N2CCN(c3ccc(C(C)=O)cc3)CC2)cc1S(=O)(=O)N1CCCC1`, the Potency result was “inactive”.

In the case of `CCC1Nc2ncnc(N3CCCCC3)c2N(Cc2ccc(Cl)cc2)C1=O` (stereo not given), the Potency result is “inactive”.

Regarding `Cn1nc(C(C)(C)C)c([N+](=O)[O-])c1C(=O)N1CCOCC1`, the Potency result was “inactive”.

Regarding `Cc1cnc(CNC(=O)CC2C(=O)NCCN2Cc2ccccc2C(F)(F)F)cn1` (stereo not given), the Potency result was “inactive”.

Consider `C=CC[n+]1c(/C=C/c2ccc(OC(C)=O)c(OC)c2)ccc2ccccc21`, for which the Potency entry is “inactive”.

With `CCOC(=O)c1cc(-c2ccccc2C)n(CC2CC(c3ccc(OC)cc3)=NO2)n1` (stereo not given), the Potency result was “inactive”.

On to `Cc1ccc(S(=O)(=O)NC(=O)Nc2nccs2)cc1`, for which the Potency entry was “inactive”.

`CC(C)Cn1cnc2c(N)nc3ccccc3c21`: the Potency entry is “inactive”.

As for `COc1cc(SC)ccc1C(=O)OCc1nc2ccsc2c(=O)[nH]1`, the Potency entry is “inactive”.

In the case of `C=CCn1c(C)cc(C(=O)COC(=O)/C=C/c2cccc(OC)c2)c1C`, the Potency result is “inactive”.

In the case of `Cc1ccccc1O`, the Potency entry is “inactive”.

Take `CCOc1ncccc1C(=O)NCc1ccccc1Cl`: the Potency result was “inactive”.

Consider `O=C(NCC1CCCO1)c1ccc(NC(=O)c2ccc([N+](=O)[O-])cc2)cc1` (stereo not given), for which the Potency entry was “inactive”.

As to `O=C(CCN1CCN(c2ccccc2F)CC1)Nc1ccc(F)cc1`, the Potency result was “inactive”.

Consider `O=C(Nc1ccc2c(c1)CCC2)Nc1ccc2c(c1)OCO2`, for which the Potency result was “inactive”.

For the compound `Cc1ccc(-c2nc(CS(=O)(=O)CC(=O)NCc3cccc(F)c3)c(C)o2)cc1`, the Potency entry is “inactive”.

Turning to `Cc1ccc(NC(=O)CC2OC(=O)c3ccccc32)cc1S(=O)(=O)N1CCOCC1` (stereo not given), the Potency result was “inactive”.

Consider `O=C(NCCN1CCOCC1)c1ccccc1Cl`, for which the Potency result is “inactive”.

For `Cc1cc2[nH]c(=O)c(=O)[nH]c2cc1S(=O)(=O)NC1CCC(C)CC1` (stereo not given), the Potency entry is “inactive”.

In the case of `N#CCC(=O)N/N=C/c1ccc(OCC(=O)Nc2ccc(F)cc2)cc1`, the Potency entry was “inactive”.

As to `CCN(CC)c1ccc(C=NCCc2ccc(S(N)(=O)=O)cc2)cc1`, the Potency result was “inactive”.

For `COC(=O)[C@]1(Cc2ccccc2)N[C@H](CN(C)C(=O)c2ccccc2)[C@@H]2C(=O)N(Cc3ccccc3)C(=O)[C@@H]21`, the Potency entry was “inactive”.

Consider `CC(C)C(=O)Nc1nnc(SCc2cccc(F)c2)s1`, for which the Potency entry is “inactive”.

On to `CC(C)CCN1C(=O)c2ccc(-c3nc4ccccc4c(=O)o3)cc2C1=O`, for which the Potency entry was “inactive”.

Take `Cc1[nH]c2ccc(C(=O)OC(C)C(=O)NC3CCCCC3C)cc2c1C` (stereo not given): the Potency result is “inactive”.

With `CCOc1ccc(CN2CCN(C(=O)Cc3ccccc3)CC2)cc1`, the Potency entry was “inactive”.

`O=C(Nc1ccc(Cl)cn1)C1CCCN(c2ncnc3c2nc2n3CCCCC2)C1` (stereo not given): the Potency entry is “inactive”.

Take `CCCNC(=O)C1CCC(CNS(=O)(=O)c2ccc3c(c2)CC(C)N3C(C)=O)CC1` (stereo not given): the Potency entry is “inactive”.

As to `COc1ccc(-c2cc3nc(C)cc(-c4ccc(OC)cc4)n3n2)cc1`, the Potency entry was “inactive”.

For the compound `CCOC(=O)C(CC)n1cnc2c(nnn2-c2ccccc2)c1=O` (stereo not given), the Potency result is “inactive”.

In the case of `CCOC(=O)c1c(NC(=O)CC2SC(N)=NC2=O)sc2c1CCC(C)C2` (stereo not given), the Potency result is “inactive”.

With `CN(C(=O)c1ccccc1C(=O)OCC(=O)NCc1ccccc1)C1CCCCC1`, the Potency result was “inactive”.

As to `COc1cccc(CNC(=O)C2CCCN(S(=O)(=O)c3ccc4c(c3)C(C)(C)C(=O)N4C)C2)c1` (stereo not given), the Potency entry was “inactive”.

In the case of `CCn1c(CNc2ccc(F)cc2)nnc1SCC(=O)Nc1ccccc1OC`, the Potency entry is “inactive”.

For `COC(=O)c1cc(CNC(=O)c2ccc(N3CCCC3)c([N+](=O)[O-])c2)ccc1OC`, the Potency result is “inactive”.

Turning to `O=C(O)c1cc(N=Nc2c(O)[nH]c3ccc([N+](=O)[O-])cc23)ccc1Cl`, the Potency entry is “inactive”.

With `CS(=O)(=O)Nc1cccc(C2=NN(S(=O)(=O)c3ccccc3)C(c3ccco3)C2)c1` (stereo not given), the Potency result was “inactive”.

With `COc1ccc(C(=O)NCC(=O)N/N=C/c2c(C)[nH]c3ccccc23)cc1`, the Potency entry is “inactive”.
